# “And” between values parts separate entries of the source, which are not always exact repeats. Identical values can stand only once. Counter-ions that a name gives are not always drawn. ± gives the standard deviation of the averaged measurements. In all, about 2,600 compounds were measured (“total cell number (DAPI+ nuclei) relative to DMSO vehicle control”: median about -1.4, lowest 2% from about -23 on). This excerpt belongs to a sample that is enriched for the lowest values.
# Tested on: jimpy (Plp1 jimpy) mouse iPSC-derived oligodendrocyte progenitor cells
# Experiment: total cell number (DAPI+ nuclei) relative to DMSO vehicle control (SDs above negative control mean); higher = more surviving cells
# Details: 10 µM; 3 days
# Method: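 Primary phenotypic screen of >3,000 bioactive compounds (Selleck L1700 and Sigma LO1280 libraries) at a single dose of 10 µM. Compounds were added to jimpy (Plp1 mutant) mouse iPSC-derived OPCs at the start of thyroid hormone-induced oligodendrocyte differentiation, one well per compound in 384-well plates. After 3 days cells were stained for MBP, Sox10 and DAPI and imaged with an Operetta system. MBP+ oligodendrocyte number and total cell number were expressed as the number of SDs above the mean of the DMSO negative control on the same plate (n=16 control wells per plate). Hits were defined as >=4 SD for oligodendrocytes and >=2 SD for total cells.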
row,SMILES,total cell number
1,Nc1nccc2c1ncn2C1C=C(CO)C(O)C1O (centres undefined) [3-Deazaneplanocin A (DZNeP)],-9.16
2,CN(C)C[C@H](O)Cn1c2ccc(Br)cc2c2cc(Br)ccc21 (racemic) [Wiskostatin],-4.17
3,Nc1n[n+]([O-])c2ccccc2[n+]1[O-] [Tirapazamine],-6.5
4,COc1c(C)cnc(Cn2cnc3c(Cl)nc(N)nc32)c1C,-26.3
5,COc1ccc2[nH]c([S@@+]([O-])Cc3ncc(C)c(OC)c3C)nc2c1 [Esomeprazole magnesium dihydrate],-0.604
6,COc1ccc2[nH]c([S+]([O-])Cc3ncc(C)c(OC)c3C)nc2c1 (centres undefined) [Omeprazole],5.38
7,COc1ccc2[nH]c([S@@+]([O-])Cc3ncc(C)c(OC)c3C)nc2c1 [Esomeprazole Sodium],1.8
8,CC(C)(C)C(=O)Oc1ccc(S(=O)(=O)Nc2ccccc2C(=O)NCC(=O)O)cc1 [Sivelestat sodium salt hydrate],0.0346
9,OCCN1CCN(CC/C=C2/c3ccccc3Sc3ccc(C(F)(F)F)cc32)CC1 [cis-(Z)-Flupenthixol dihydrochloride],-7.96
10,O=C(CCCCCN1C(=O)c2cccc3cccc(c23)C1=O)NO [Scriptaid],-6.21
11,CN(C)CCN1C(=O)c2cccc3cc(N)cc(c23)C1=O [Amonafide],-24
12,CC(NC(=O)c1ccccc1/N=C/c1c(O)ccc2ccccc12)c1ccccc1 (centres undefined) [Sirtinol],-0.73
13,CCC(=O)O[C@]1(C(=O)CCl)[C@@H](C)C[C@H]2[C@@H]3C[C@H](F)C4=CC(=O)C=C[C@]4(C)[C@@]3(F)[C@@H](O)C[C@@]21C [Halobetasol Propionate],10.4
14,O=C(O)CC[C@H]1CC[C@@](c2cc(F)ccc2F)(S(=O)(=O)c2ccc(Cl)cc2)CC1,0.0291
15,CC(C)(C)c1cnc(CSc2cnc(NC(=O)C3CCNCC3)s2)o1,-22.9
16,Nc1ncnc2c1nc(Br)n2C1OC2COP(=O)(O)O[C@@H]2C1O (some centres undefined) [8-Bromo-cAMP sodium],-0.722
17,CC(C)[C@H]1C(=O)N[C@@H](CCCNC(=N)N)C(=O)NCC(=O)N[C@@H](CC(=O)O)C(=O)N[C@H](Cc2ccccc2)C(=O)N1C [Cilengitide],1.19
18,COc1cc(Nc2c(C#N)cnc3cc(OCCCN4CCN(C)CC4)c(OC)cc23)c(Cl)cc1Cl [Bosutinib (SKI-606)],-26.4
19,COc1cc(Nc2c(C#N)cnc3cc(OCCCN4CCN(C)CC4)c(OC)cc23)c(Cl)cc1Cl [Bosutinib],-10.5
20,COc1cc(C(=O)OCCCN2CCCN(CCCOC(=O)c3cc(OC)c(OC)c(OC)c3)CC2)cc(OC)c1OC [Dilazep hydrochloride],-5.8
21,COc1cc2/c(=N/c3ccc(Br)cc3F)nc[nH]c2cc1OCC1CCN(C)CC1 [Vandetanib (ZD6474)],-26.7
22,COc1cc2nc(N3CCCN(C)CC3)nc(NC3CCN(Cc4ccccc4)CC3)c2cc1OC,-10.1 and -15.2
23,COc1ccc(C[C@H](NC(=O)[C@H](C)NC(=O)CN2CCOCC2)C(=O)N[C@@H](Cc2ccccc2)C(=O)[C@@]2(C)CO2)cc1,-12.1
24,CC(C)(N)c1ncc(-c2ccc(OC(F)(F)F)cc2)[nH]1,-3.28
25,Oc1cccc(-c2nc(N3CCOCC3)c3oc4ncccc4c3n2)c1,-21

row,SMILES,total cell number
1,N#CC(C#N)=C(N)/C(C#N)=C/c1cc(O)c(O)c(O)c1 [Tyrphostin 51],-1.44
2,C[C@@H](Oc1cc(-c2cnn(C3CCNCC3)c2)cnc1N)c1c(Cl)ccc(F)c1Cl,-27.1
3,C[C@H](Oc1cc(-c2cnn(C3CCNCC3)c2)cnc1N)c1c(Cl)ccc(F)c1Cl [(S)-crizotinib],-15.7
4,Fc1cc(-c2cccc3ncc(-c4cnn(C5CCNCC5)c4)nc23)cc(F)c1CN1CCOCC1,-12.4
5,C=CCc1cccc(/C=N/NC(=O)CN2CCN(Cc3ccccc3)CC2)c1O,-9.01 ± 1.4
6,O=C(Nc1ccc(S(=O)(=O)Nc2ccccc2Cl)c(Cl)c1)c1ccccn1,0.173
7,O=c1cc2c(=O)oc3cc(O)c(O)oc3c2c(O)c1O [Galloflavin potassium],-1.51
8,Cc1[nH]c(/C=C2\C(=O)Nc3ccc(S(=O)(=O)N(C)c4cccc(Cl)c4)cc32)c(C)c1C(=O)N1CCN(C)CC1,-26.7
9,Cc1[nH]c(/C=C2\C(=O)Nc3ccc(S(=O)(=O)Cc4c(Cl)cccc4Cl)cc32)c(C)c1C(=O)N1CCC[C@@H]1CN1CCCC1,-27.2
10,CN1CCN(C(=O)c2cc3cc(Cl)ccc3[nH]2)CC1,-2.98
11,CC(C)C[C@H](NC(=O)[C@H]1O[C@@H]1C(=O)O)C(=O)NCCCCN=C(N)N,-3.4 ± 0.35
12,CN1[C@@H]2CC[C@H]1C[C@@H](OC(=O)C(O)c1ccccc1)C2 (mixture of isomers) [DL-Homatropine hydrobromide],0.0407
13,Cc1nc(NC(=O)N2CCC[C@H]2C(N)=O)sc1-c1ccnc(C(C)(C)C(F)(F)F)c1,-10.3
14,COc1cc(C(O)C(=O)O)ccc1O (racemic) [(±)-Vanillylmandelic acid],-0.443
15,CC(=O)Nc1nc(C)c(-c2ccc(Cl)c(S(=O)(=O)NCCO)c2)s1,-15.8
16,C[C@H](c1ccc(F)cc1CCCC(=O)O)N(c1cc(F)ccc1F)S(=O)(=O)c1ccc(Cl)cc1,-4.06
17,COc1cc(OC)cc(-c2cc3cnc(N)nc3nc2NC(=O)NC(C)(C)C)c1,-5.24
18,CCN(CC)CCCCCCCCOC(=O)c1cc(OC)c(OC)c(OC)c1 [TMB-8 hydrochloride],2.1
19,CCN(CC)CCCCNc1ncc2cc(-c3cc(OC)cc(OC)c3)c(NC(=O)NC(C)(C)C)nc2n1,-24.8
20,C=C1CC[C@@H]2[C@](C)(CO)[C@H](O)CC[C@@]2(C)[C@@H]1C/C=C1/C(=O)OC[C@H]1O [Andrographolide],-9.57
21,C=CC(=O)Nc1ccc2ncnc(Nc3cccc(Br)c3)c2c1,-13.1
22,N[C@@H](Cc1ccc(F)cc1)C(=O)O [p-Fluoro-L-phenylalanine],-1.39
23,Cc1ccc([N+](=O)[O-])cc1S(=O)(=O)N(C)/N=C/c1cnc2ccc(Br)cn12,-25.8
24,O=C(O)C1=CO[C@@H](O[C@@H]2O[C@H](CO)[C@@H](O)[C@H](O)[C@H]2O)[C@@H]2C(CO)=CC[C@H]12 [Geniposidic acid],-0.368
25,COc1ccc(S(=O)(=O)Nc2nc(-c3cccc([N+](=O)[O-])c3)cs2)cc1OC,-0.431

row,SMILES,total cell number
1,O=C(c1cc(O)c(O)c([N+](=O)[O-])c1)c1ccccc1F,0.768
2,CC1(C)CCC(CN2CCN(c3ccc(C(=O)NS(=O)(=O)c4ccc(NCC5CCOCC5)c([N+](=O)[O-])c4)c(Oc4cnc5[nH]ccc5c4)c3)CC2)=C(c2ccc(Cl)cc2)C1,-3.38
3,CC1(C)CCC(c2ccc(Cl)cc2)=C(CN2CCN(c3ccc(C(=O)NS(=O)(=O)c4ccc(N[C@H](CCN5CCOCC5)CSc5ccccc5)c(S(=O)(=O)C(F)(F)F)c4)cc3)CC2)C1 [ABT-263 (Navitoclax)],-16.7
4,CN(C)CC[C@H](CSc1ccccc1)Nc1ccc(S(=O)(=O)NC(=O)c2ccc(N3CCN(Cc4ccccc4-c4ccc(Cl)cc4)CC3)cc2)cc1[N+](=O)[O-],-23.1
5,CCOC(=O)c1c(CSc2ccccc2)n(C)c2cc(Br)c(O)c(CN(C)C)c12 [Arbidol HCl],-4.97
6,COC(=O)C1=C(C)NC(C)=C(C(=O)OCCN2CCN(C(c3ccccc3)c3ccccc3)CC2)C1c1cccc([N+](=O)[O-])c1 (centres undefined) [Manidipine],-13
7,COC(=O)C1=C(C)NC(C)=C(C(=O)OCCN2CCN(C(c3ccccc3)c3ccccc3)CC2)C1c1cccc([N+](=O)[O-])c1 (centres undefined) [Manidipine 2HCl],-11.4
8,C=CCN1CCc2cc(O)c(O)cc2C(c2ccccc2)C1 (racemic),-1.7
9,C[C@@]1(C(=O)Nc2ccc(F)nc2)CCCN1c1nc(Nc2cc(C3CC3)n[nH]2)c2cccn2n1,-24.7
10,O=C(COc1cccc2c(=O)[nH]ccc12)c1ccccc1,-0.123
11,CCc1ccc2c(-c3cccc(Cl)c3)nc(=O)n(CC)c2n1,0.722
12,CC(C)NC[C@@H](C(=O)N1CCN(c2ncnc3c2[C@H](C)C[C@H]3O)CC1)c1ccc(Cl)cc1,-8.76
13,COc1ccc(C2=N[C@@H](c3ccc(Cl)cc3)[C@@H](c3ccc(Cl)cc3)N2C(=O)N2CCNC(=O)C2)c(OC(C)C)c1 [Nutlin-3],-23.5
14,C=C1C(=O)O[C@@H]2/C=C(\C)CC/C=C(\C)CC[C@@H]12 [Costunolide],-21
15,"CN1CCN(c2ccc3nc(-c4c(N)c5c(F)cccc5[nH]c4=O)[nH]c3c2)CC1 [Dovitinib (TKI-258, CHIR-258)]",-25.7
16,CN1CCN(c2ccc3nc(-c4c(N)c5c(F)cccc5[nH]c4=O)[nH]c3c2)CC1 [Dovitinib (TKI-258) Dilactic Acid],-12.1
17,COc1cc(CCc2cc(NC(=O)c3ccc(N4CC(C)NC(C)C4)cc3)n[nH]2)cc(OC)c1 (centres undefined),-10.9
18,NC/C=C/C(=O)O [(E)-4-amino-2-butenoic acid],-1.89
19,CC(C)NCC(O)COc1cccc2ccccc12 (racemic) [(±)-Propranolol hydrochloride],-1.57
20,c1ccc(-c2[nH]ncc2-c2ccnc3ccccc23)nc1,-2.66
21,OC[C@H]1O[C@H]([S-])[C@H](O)[C@@H](O)[C@@H]1O.[Au+] [Aurothioglucose],-2.94
22,O=C(c1ccc(/C=C/c2n[nH]c3ccccc23)cc1)N1CCNCC1,-13.2
23,COCC[n+]1c2c(n(Cc3cnccn3)c1C)C(=O)c1ccccc1C2=O [YM155 (Sepantronium Bromide)],-27.7
24,"Cc1ccc2c(c1)C(=O)C1(O)CCN(c3ccccc3)C1=N2 (single isomer, unassigned; (-)) [(-)-Blebbistatin]",-14.8

# Reference: the supplement of paper PMC6135742
